Assay [1] in a line: viability loss with induced miR-34 in A549 – imaging, A549 dox-inducible miR-34, nuclei and caspase counts, primary screen (AID 1347080). The following applies: A549 miR-34 inducible, Hoechst nuclei count, 48 h.
Assay [2] can be described thus: viability loss in pontine glioma line – cell-based, SU-DIPG-IV, MIPE4.0, CellTiter-Glo, qHTS, dose response (AID 1347063; cut-off not given, nearly all actives have AC50 up to about 30 µM;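 further: compound exposure lasted 48 hours before the viability readout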). The following applies: CellTiter-Glo ATP luminescence. On the technique in general: Cellular ATP, detected with luciferase, serves as a proxy for viable cell number.
Where [3] appears, read: stronger effect = lower value, cell number ratio, induced over uninduced.
Where [4] appears, read: measured here: relative caspase fold change +Dox/-Dox.
[5] abbreviates: measured here: total cells with miR-34 induction, stronger effect = lower value.
Where [6] appears, read: measured here: total cells without miR-34 induction.

Inconclusive results are not listed. Active and inactive are the calls of the source.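 How the source made its calls, unless noted: active means compounds whose cell count with miR-34 switched on is under 0.7 times the count with it off; inactive means the rest.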

This passage reports fold change, cell count and AC50 results from PubChem BioAssay.

In general, AC50 refers to the concentration at which the activity in the assay is half-maximal.

Turning to `CCCCCCCC/C=C\CCCCCCCC(=O)OC[C@@H](COP(O)(O)=S)OC`, the fold change in assay [1] (setting [3]) was 1.15 (inactive); in assay [1] (setting [4]), 0.718. Further, the cell count was determined as 6260 in assay [1] (setting [5]) and 5460 in assay [1] (setting [6]).
The like results for `CCCCC/C=C\C/C=C\C/C=C\C/C=C\CCCC(=O)NOCCO` were, in that order, 0.931 (inactive), 0.519, 5500 and 5910.
The like results for `CCCCC/C=C\C/C=C\C/C=C\C/C=C\CCCC(=O)N[C@H](C)COP(=O)(O)O` were, in that order, 1.03 (inactive), 0.754, 5610 and 5460.
The matching figures for `CCCCC/C=C\C/C=C\C/C=C\C/C=C\CCCC(=O)Nc1cccc([N+](=O)[O-])c1`: 0.95 (inactive), 0.782, 5310 and 5590.
For the compound `C[C@H]1[C@@H](CC(C[C@H]2O[C@@H]3O[C@]4(C)CC[C@H]5[C@H](C)CC[C@@H]([C@H]2C)[C@@]35OO4)CS(=O)(=O)c2ccc(COC(=O)N(C)C)cc2)O[C@@H]2O[C@]3(C)CC[C@H]4[C@H](C)CC[C@@H]1[C@@]24OO3` (stereo not given in full), the AC50 in assay [2] is 209 nM (active).
Turning to `CCCCC/C=C\C/C=C\C/C=C\C/C=C\CCCC(=O)NC1CC1`, the fold change is 1.01 (inactive) in assay [1] (setting [3]) and 0.962 in assay [1] (setting [4]). Further, the cell count in assay [1] (setting [5]) stood at 5860; in assay [1] (setting [6]), 5800.
The matching figures for `CCCCC/C=C\C/C=C\C/C=C\C/C=C\CCCC(=O)NCCS(=O)(=O)O`: 0.96 (inactive), 1.07, 5500 and 5730.
The matching figures for `CCCCC/C=C\C/C=C\C/C=C\C/C=C\CCCC(=O)NCc1ccoc1`: 0.985 (inactive), 1.68, 5700 and 5790.
For the compound `C=C(C)[C@@H]1CCC(C)=C[C@H]1c1c(OC)cc(CCCCC)cc1OC`, the fold change in assay [1] (setting [3]) was 0.935 (inactive); in assay [1] (setting [4]), 1.03. Moreover, the cell count in assay [1] (setting [5]) stood at 5760; in assay [1] (setting [6]) it was 6160.
As to `CCCCC/C=C\C/C=C\C/C=C\C/C=C\CCCC(=O)NCCc1c[nH]c2ccc(O)cc12`, the fold change in assay [1] (setting [3]) is 1 (inactive); in assay [1] (setting [4]) it was 0.653. The figures for the cell count in assay [1] (setting [5]) and in assay [1] (setting [6]) were 5660 and 5630, respectively.
Turning to `CN1C(=O)[C@]23CC4=CC=C[C@H](O)[C@H]4N2C(=O)[C@@]1(CO)SS3`, the fold change is 0.901 (inactive) in assay [1] (stronger effect = lower value) and 1.24 in assay [1] (setting [4]). Further, the cell count turned out to be 657 in assay [1] (setting [5]) and 730 in assay [1] (setting [6]).
In the case of `CCCCC/C=C\C/C=C\C/C=C\C/C=C\CCCC(=O)O[C@H](COC(=O)CCCCCCCCCCCCCCCCC)COP(=O)([O-])OCC[N+](C)(C)C`, the values for the fold change in assay [1] (setting [3]) and in assay [1] (setting [4]) were 0.924 (inactive) and 0.766, respectively. Further, the cell count came out at 5220 in assay [1] (setting [5]) and 5650 in assay [1] (setting [6]).
The matching figures for `COc1ccc(/C=C/C(=O)CC(=O)/C=C/c2ccc(OC)c(OC)c2)cc1OC`: 0.864 (inactive), 0.752, 5430 and 6280.
In the case of `O=C(NCCN1CCC2(CC1)C(=O)NCN2c1ccccc1)c1ccc2ccccc2c1`, the fold change is 0.966 (inactive) in assay [1] (setting [3]) and 1.81 in assay [1] (setting [4]). Moreover, the cell count in assay [1] (setting [5]) turned out to be 5740; in assay [1] (setting [6]), 5940.
Take `CNCCCCCCN(C)N(O)N=O`: the results for the fold change in assay [1] (setting [3]) and in assay [1] (setting [4]) were 0.998 (inactive) and 0.973, respectively. Besides, the results for the cell count in assay [1] (setting [5]) and in assay [1] (setting [6]) were 6040 and 6050, respectively.
The like results for `CCCCCCCC/C=C\CCCCCCCC(=O)N[C@H](C)CO` were, in that order, 0.925 (inactive), 1.87, 5120 and 5540.
Consider `COC(=O)[C@@]1(O)CC2OC1(C)n1c3ccccc3c3c4c(c5c6ccccc6n2c5c31)C(=O)NC4` (stereo not given in full), for which the fold change is 0.903 (inactive) in assay [1] (stronger effect = lower value) and 1.29 in assay [1] (setting [4]). Further, the results for the cell count in assay [1] (setting [5]) and in assay [1] (setting [6]) were 2180 and 2410, respectively.
